In PubChem BioAssay AID463165 (Johns Hopkins Ion Channel Center, 2010):
Among all 310,000 compounds or so, about 1,400 (0.45%) were called active.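 How the source made its calls: active means B-score, a plate-corrected calcium signal, over three deviations above library mean, with baseline fluorescence within five deviations of library mean; inactive means the rest.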 Shown is part of a subset that was picked to be rich in actives.

Biological target: Regulator of G-protein signaling 4 (Homo sapiens) (UniProt P49798)
Sequence (P49798 whole entry, looked up): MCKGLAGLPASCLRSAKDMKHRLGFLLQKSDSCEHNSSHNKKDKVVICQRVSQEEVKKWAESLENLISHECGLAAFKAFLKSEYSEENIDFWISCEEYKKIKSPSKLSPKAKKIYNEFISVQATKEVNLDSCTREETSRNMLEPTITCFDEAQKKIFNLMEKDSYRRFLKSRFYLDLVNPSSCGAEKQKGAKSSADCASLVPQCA
Test: RGS4 inhibitors, primary screen, cell-based, HEK293 M3R inducible RGS4, calcium flux (AID 463165);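 further: RGS4 expression induced by doxycycline in cells with stable M3 receptor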;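 on B-score: B-score is computed from the integrated fluorescence ratio over baseline after carbachol; higher B-score means a larger calcium signal and so more RGS4 inhibition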
Conditions: Fluo-4 calcium flux, at 10 µM, triggered by carbachol at its EC20; hits give high values

Row | SMILES | B-score
1 | CC(C)(CNC(=O)c1cc(=O)[nH]c2ccccc12)N1CCOCC1 | inactive
2 | COc1ccc(-c2nc3c(s2)CCc2onc(-c4ccc(Br)cc4)c2-3)cc1 | inactive
3 | CCc1nnc(NS(=O)(=O)c2ccc(NS(=O)(=O)c3ccccc3)cc2)s1 | inactive
4 | O=C(/C=C/c1ccc(Cl)c([N+](=O)[O-])c1)c1cccnc1 | 11 (active)
5 | Cc1nn(-c2ccccc2)c2c1C(c1ccc(F)cc1)C(C#N)=C(N)O2 (centres undefined) | inactive
6 | Cc1csc(NC(=O)C2=COCCO2)n1 | inactive
7 | Cc1nnc(SCC(=O)N2CCOCC2)[nH]c1=O | inactive
8 | Cc1nccn1CC(=O)N/N=C/c1ccc(O)c(O)c1 | inactive
9 | Cc1nc2ccccc2c(=O)n1-c1ccc(NS(=O)(=O)c2ccc(F)cc2F)cc1 | inactive
10 | S=c1[nH]nc(-c2cccs2)n1/N=C/c1cccs1 | inactive
11 | OCCCC1CCCCN1Cc1nc(Cc2ccccc2Cl)no1 (centres undefined) | inactive
12 | CNCC(O)c1ccc(O)c(O)c1 (centres undefined) | 6 (active)
13 | CCOC(=O)C1=C(CN2CCc3ccccc32)NC(=O)NC1c1ccc(Cl)cc1 (centres undefined) | inactive
14 | Cc1ccc(CSCC2Nc3ccc(C(=O)N4CCN(c5ccc(F)cc5)CC4)cc3NC2=O)cc1 (centres undefined) | inactive
15 | O=C(CSC1=NS(=O)(=O)c2cc(F)ccc2N1)Nc1ccccc1F | inactive
16 | CCCCOc1ccc(C(=O)N/C(=C/C=C/c2ccccc2)C(=O)N2CCOCC2)cc1 | inactive
17 | Cc1cc(-c2n[nH]c(=S)n2/N=C/C(Br)=C/c2ccccc2)n[nH]1 | 7.31 (active)
18 | COc1cccc(OC)c1C(=O)Nc1ccc(Cc2ccncc2)cc1 | inactive
19 | COc1cccc(N2CC(C(=O)NCc3n[nH]c(=O)c4ccccc34)CC2=O)c1 (centres undefined) | inactive
20 | O=C(O)C1C2C=CC(O2)C1C(=O)NCCc1cccc(Cl)c1 (centres undefined) | inactive
21 | Cc1ccc(-c2csc(NC(=O)C3=COCCO3)n2)cc1C | 9.56 (active)
22 | C1=C(N2CCOCC2)/C(=C/c2nc3ccccc3[nH]2)CC1 | 5.95 (active)
23 | Oc1ccc(Br)cc1/C=N/Nc1ccccn1 | inactive

Row | SMILES | B-score
24 | S=c1[nH]nc(-c2cc(-c3ccccc3)n[nH]2)n1/N=C/c1c2ccccc2cc2ccccc12 | inactive
25 | Cc1nc(-c2ccc(Cl)cc2)sc1C(=O)CBr | inactive
26 | COc1ccc(S(=O)(=O)Nc2ccc(O)c(Sc3nc4ccccc4s3)c2)cc1 | 5.99 (active)
27 | Cc1ccnc(NS(=O)(=O)c2ccc(NC(=O)c3oc4ccc(F)cc4c3C)cc2)n1 | inactive
28 | O=C(c1cccnc1)N(c1cc2sc(=O)oc2c2ccccc12)S(=O)(=O)c1ccccc1 | inactive
29 | CCOCCCNC(=O)c1cc2c(=O)n3ccccc3nc2s1 | inactive
30 | Cn1c(N2CCOCC2)c(C=O)c2ccccc21 | inactive
31 | Cc1nc(-c2ccccc2)sc1C(=O)/C=C/N(C)C | inactive
32 | COc1cc2c(cc1OC)C(C(C)C)=NC(C)(C)C2 | inactive
33 | COc1ccc(C(=O)/C=C/c2cccnc2)c(OC)c1 | inactive
34 | COc1cccc(NC(C)=[N+](C)CCNS(=O)(=O)c2ccc(Cl)cc2)c1 | inactive
35 | Cc1cccc(C)c1-n1c(C)cc(/C=C2\C(=O)NN(c3ccccc3)C2=O)c1C | inactive
36 | CCOc1ccc(S(=O)(=O)Nc2nc3cc(OC)ccc3s2)cc1 | inactive
37 | CCC(c1nnnn1Cc1ccco1)N(Cc1cc2cc(OC)ccc2[nH]c1=O)C1CCCCC1 (centres undefined) | 16.8 (active)
38 | COc1ccc(Oc2cn[nH]c2-c2ccc(OC)cc2O)cc1 | inactive
39 | COCCNC(=O)C(OC(=O)c1cccs1)c1ccc(F)cc1 (centres undefined) | inactive
40 | CCOc1cc2[nH]c(=S)n(Cc3ccc(C(=O)N4CCN(C)CC4)cc3)c(=O)c2cc1OCC | inactive
41 | COC(=O)c1sccc1NN1C(=O)c2ccccc2C1=O | inactive
42 | Cc1cc2c(c(=O)n1C)C(C(C)C)C(C#N)=C(N)O2 (centres undefined) | inactive
43 | COc1ccc(CNS(=O)(=O)c2ccc(-c3cnc(C4CC4)o3)cc2)cc1 | inactive
44 | CCN(CC)S(=O)(=O)c1ccc(N2CC(C(=O)NCc3cccnc3)CC2=O)cc1 (centres undefined) | inactive
45 | NC(=O)C1CCCN(CC(=O)N2CCN(c3ccccc3)CC2)C1 (centres undefined) | inactive
46 | COc1ccc(C(=O)/C=C/c2ccc(OC3CSC3)cc2)cc1 | inactive

Row | SMILES | B-score
47 | O=C1/C(=C\c2cccnc2)CN(Cc2ccccc2)C/C1=C\c1cccnc1 | 20.8 (active)
48 | CN1C(=O)/C(=C\c2ccc(-c3ccccc3)o2)SC1=S | inactive
49 | Oc1ccc(/C=N/Nc2ccc(C(F)(F)F)cn2)cc1O | 9.02 (active)
50 | COc1ccc(/C=C/C(=O)c2ccc(OC)cc2O)cc1 | 6.02 (active)
51 | C(=N\N1CCN(c2ccccn2)CC1)/C1=C(N2CCOCC2)C(=C/c2ccccc2)/CC1 | inactive
52 | O=C1NN(c2ccccc2)C(=O)/C1=C/c1ccc(-c2cccc(C(=O)O)c2)o1 | inactive
53 | COc1ccc(CC(=O)NC2CCSc3ccccc32)cc1OC (centres undefined) | inactive
54 | O=C(CN1CCN(S(=O)(=O)c2ccc3ccccc3c2)CC1)NC(=O)NC1CCCCC1 | inactive
55 | Cc1ccc(Nc2nc(N3CCOCC3)nc(N3CCOCC3)n2)cc1Cl | inactive
56 | CN(CC1CCCN(CCc2cccc(C(F)(F)F)c2)C1)C(=O)c1ccc2nc[nH]c2c1 (centres undefined) | inactive
57 | COc1ccc(Nc2ccc([N+](=O)[O-])cn2)cn1 | inactive
58 | CS/C(=C\[N+](=O)[O-])Nc1ccc(C)cc1 | inactive
59 | Cc1ccc2c(c1)N(CC(=O)NCCc1ccc(Cl)cc1)C(=O)c1cccnc1O2 | inactive
60 | COc1cc(NC(=O)CSC(=S)N2CCCC2)c(OC)cc1Cl | inactive
61 | COc1ccc(C)cc1NC(=O)CSc1nnc2ccc(-c3ccccn3)nn12 | inactive
62 | Cc1cccc(N2C(=O)c3ccc(C(=O)Nc4cccc(C(=O)O)c4)cc3C2=O)c1 | inactive
63 | O=C(Nc1cccc(Cl)c1)OCc1ccccn1 | inactive
64 | CCc1ccc(C2C(C#N)=C(N)N(N(C)C)C3=C2C(=O)CCC3)s1 (centres undefined) | inactive
65 | CCOc1ccc(CNC(=O)CCC(=O)N2CCSc3ccccc32)cc1 | inactive
66 | COc1ccccc1C1C(C#N)=C(N)Oc2c1c(-c1ccccc1)nn2-c1ccccc1 (centres undefined) | 8.32 (active)
67 | COc1ccc(-c2csc(Cc3nc(O)cs3)n2)cc1 | inactive
68 | C=CCSc1nc2c(c(=O)[nH]1)C(C(C)C)C(C#N)=C(N)O2 (centres undefined) | 7.64 (active)
69 | C=CCOc1ccc(/C=C2/C(=O)ON=C2C)cc1OCC | 9.13 (active)
